Shown are actives, neighbours in structure and some others; about 8.7% of the full set was active somewhere.
Pf growth 48h = Primary qHTS for delayed death inhibitors of the malarial parasite plastid, 48 hour incubation. P. falciparum luciferase growth in erythrocytes, 48 h. Potency, µM (doses to about 28.7 µM), for inactives: at the highest dose activity change, negative = inhibition, usual class: inhibitors. hit rate 5.9% among 310,000. AID 504832, 2011
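Luciferase-expressing parasites in RBCs, 2% Hct / 0.1% parasitemia final; RPMI 1640 + 0.5% Albumax; 37 C, 5% CO2, one generation; luminescence read-out, lower signal = inhibition.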
Vaccinia mCherry = qHTS for Stage-Specific Inhibitors of Vaccinia Orthopoxvirus: mCherry Reporter Primary qHTS; Potency, µM (doses to about 36.5 µM), inactives show at the top dose activity change, negative = inhibition, actives largely listed as inhibitors; AID 720579, 2013; Vaccinia virus mCherry reporter infection, fluorescence; hit rate 0.63% among 310,000; calls by dose curve; tested in A549 cells; also: nearly all actives have a fitted effect of over 35% in size
Pf growth 96h = Primary qHTS for delayed death inhibitors of the malarial parasite plastid, 96 hour incubation; P. falciparum luciferase reporter growth, 96 h; Potency, µM (highest dose often 28.7 µM), inactives show top-dose activity change, negative = inhibition, most hits filed as inhibitors; hit rate 6.9% among 320,000; AID 504834, 2011
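Parasite growth measured via integrated firefly luciferase reporter in P. falciparum. Infected erythrocytes at 2% hematocrit, 0.05% parasitemia final were treated 96 hours at 37 C under 5% CO2, and luminescence was read.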
AMA1-RON2 inh = qHTS for Inhibitors of AMA1-RON; Towards Development of Antimalarial Drug Lead: Primary Screen | Plasmodium falciparum AMA1 (3D7) - RON2 peptide interaction | Potency, µM (top dose mostly 58.2 µM), for the others: at the highest dose activity change, negative = inhibition, hits mostly inhibitors | AlphaScreen AMA1-biotinylated RON2 peptide binding | hit rate 0.2% among 360,000;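 also: 0% = vehicle wells and -100% = peptide control; nearly all actives have a fitted effect of over 45% in size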
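AMA1 (3D7) with his tag at 25 nM final met compounds first, then biotinylated RON2 peptide at 25 nM; detection used donor plus acceptor beads, 10 µg/mL apiece, read by AlphaScreen after 30 min at room temperature.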
VACV Venus inh = qHTS for Stage-Specific Inhibitors of Vaccinia Orthopoxvirus: Venus Reporter Primary qHTS; Potency, µM (series often up to 36.5 µM), inactives show at the top dose activity change, negative = inhibition, most hits filed as inhibitors; AID 720580, 2013; hit rate 0.46% among 330,000; Vaccinia virus Venus reporter expression, fluorescence; calls by dose curve; tested in A549 cells; also: nearly all actives have a fitted effect of over 30% in size
* marks the source's active call; other numbers are inactive results; [ ] = remark or other dose. Unless noted, calls follow the shape of the dose curve; as a rule, active = well fitted curve in the direction sought with a large enough effect; inconclusive = small, poorly fitted or top-dose-only effect, or another doubt; inactive = no such curve, though single readings can be large; an effect the other way counts as inactive or inconclusive. Unless noted, % is scaled to controls: 0 for no effect and ±100 for the full control effect; potency is read from the fitted curve at half-maximal effect.

`C=CCn1c(=O)/c(=C/c2cc(OC)c(OC)c(OC)c2)s/c1=C(/C#N)c1nc2ccccc2n1C` gave Pf growth 48h 5.22µM*, Vaccinia mCherry -7.8%, Pf growth 96h 80.0%, AMA1-RON2 inh -18.2% and VACV Venus inh -7.8%.
Screening CC(=O)OC1(C)CC(C)C(=O)C(C(O)CC2CC(=O)NC(=O)C2)C1 (stereo not given) returned Vaccinia mCherry inconclusive, AMA1-RON2 inh -1.5% and VACV Venus inh 0.1µM*.
Screening COc1ccc(-c2nn(-c3ccccc3)cc2C(=O)NCC(c2cccs2)N2CCOCC2)cc1 (stereo not given) returned Pf growth 48h 13.1µM*, Vaccinia mCherry -14.0%, Pf growth 96h inconclusive, AMA1-RON2 inh -21.5% and VACV Venus inh -17.5%.
CCOc1ccc(CNC(=O)CCn2nc(C)c3c(C)n(-c4ccccc4)nc3c2=O)cc1 was read as Vaccinia mCherry inactive and VACV Venus inh -6.8%.
Screening C=CCN1C(=O)c2ccccc2NC1c1cc(Br)cs1 (stereo not given) returned Pf growth 48h 10.4µM*, Vaccinia mCherry 2.3%, Pf growth 96h inconclusive, AMA1-RON2 inh -7.4% and VACV Venus inh 2.6%.
CCCCOc1ccc(OCCNC(=O)c2ccco2)cc1 was read as Pf growth 48h 9.28µM*, Vaccinia mCherry -1.7%, Pf growth 96h inconclusive, AMA1-RON2 inh -2.3% and VACV Venus inh 11.6%.
`Cc1cccc(NC(=S)N=Nc2c(O)n(C)c3ccc(S(=O)(=O)N4CCOCC4)cc23)c1` gave Pf growth 48h 8.28µM*, Vaccinia mCherry -6.5%, Pf growth 96h 2.33µM*, AMA1-RON2 inh 33.6% and VACV Venus inh -15.6%.
Screening O=C(NCc1ccc2c(c1)CCN2C(=O)c1ccccc1)c1cc2ccccc2[nH]1 returned Vaccinia mCherry -6.5% and VACV Venus inh -14.2%.
CC1=C/C(=C(\c2cc(C)c(O)c(Br)c2)c2ccccc2S(=O)(=O)O)C=C(Br)C1=O was read as Pf growth 48h inconclusive, Pf growth 96h 10.4µM* and AMA1-RON2 inh inconclusive.
For CCCN(CCC)S(=O)(=O)c1ccc(NC(=O)c2cc(C(=O)OC)cc([N+](=O)[O-])c2)cc1 the results were Pf growth 48h inconclusive, Vaccinia mCherry -24.0%, Pf growth 96h 1.85µM*, AMA1-RON2 inh -3.7% and VACV Venus inh inconclusive.
Screening CCOC(=O)CNC(=O)N1CCCC(CNS(=O)(=O)c2cccs2)C1 (stereo not given) returned Pf growth 48h 9.3%, Vaccinia mCherry inactive, Pf growth 96h 10.4µM*, AMA1-RON2 inh -3.2% and VACV Venus inh 5.3%.
For CC(C)Cn1c(N)c(C(=O)COC(=O)c2cc(C(F)(F)F)nc3ccccc23)c(=O)n(C)c1=O the results were Pf growth 48h inconclusive, Vaccinia mCherry inconclusive, Pf growth 96h inconclusive, AMA1-RON2 inh 2.7% and VACV Venus inh inconclusive.
Cc1ccc(Cl)cc1N1CCN(C(=O)c2cc3c(-c4ccccc4F)nn(C)c3s2)CC1 was read as Vaccinia mCherry -3.1% and VACV Venus inh 1.7%.
For O=C(Nc1ccc2c(c1)OCO2)C1(S(=O)(=O)c2ccc(Cl)cc2)CC1 the results were Pf growth 48h -0.7%, Vaccinia mCherry -11.6%, Pf growth 96h 1.85µM*, AMA1-RON2 inh 27.7% and VACV Venus inh -2.9%.
Screening CC(C)NC(=O)CN1CCN(C(=O)CCl)CC1 returned Pf growth 48h -18.9%, Vaccinia mCherry 12.6µM*, Pf growth 96h inconclusive, AMA1-RON2 inh 10.6% and VACV Venus inh 10µM*.
`CCc1cccc(NC(=O)C2CCCN(S(=O)(=O)c3c(C)[nH]c(=O)[nH]c3=O)C2)c1` (stereo not given) gave Pf growth 48h 3.2%, Pf growth 96h -4.3%, AMA1-RON2 inh -3.7% and VACV Venus inh -13.5%.
For CCOC(=O)N1CCN(C(=O)COc2ccccc2OC)CC1 the results were Pf growth 48h 2.33µM*, Vaccinia mCherry -8.7%, AMA1-RON2 inh 2.8% and VACV Venus inh -10.2%.
Screening Cc1ccc(-c2cc(C(=O)N3CCN(C(=O)c4ccco4)CC3)no2)cc1 returned Pf growth 48h -4.5% and AMA1-RON2 inh -8.1%.
Cc1ccc(CN2[C@H](C)[C@H](c3ccccc3)OCCS2(=O)=O)cc1 was read as Vaccinia mCherry -10.0% and VACV Venus inh -27.4%.
Screening COc1cccc(CNC(=O)c2cc3oc4ccccc4c3n2C)c1OC returned Vaccinia mCherry -19.1%[1.46 µM], Pf growth 96h 9.28µM*, AMA1-RON2 inh -5.4% and VACV Venus inh -14.1%.
O=C1CN(CCN2CC(=O)NC(=O)C2)CC(=O)N1 was read as Vaccinia mCherry 44.3% and VACV Venus inh 10.2%.
For COc1cccc(C2CC(c3ccc(C)cc3)=NN2C(=O)c2ccccc2F)c1OC (stereo not given) the results were Pf growth 48h 5.22µM*, Pf growth 96h 4.15µM* and AMA1-RON2 inh -12.8%.
Screening CCOC(=O)/C(C#N)=C\c1cn(C)c2ccccc12 returned Pf growth 48h 0.0%, Vaccinia mCherry -3.2%, Pf growth 96h 35.2%, AMA1-RON2 inh -12.9% and VACV Venus inh -5.0%.
Screening CCCNC(=O)Cn1c2ccccc2c2nc(=O)cc(C)n21 returned Vaccinia mCherry 19.7%, Pf growth 96h 8.28µM*, AMA1-RON2 inh -2.0% and VACV Venus inh 9.5%.
For CCCCC(=O)Nc1nn(CCC)c2nc3ccccc3cc12 the results were Pf growth 48h 11.7µM*, Pf growth 96h inconclusive, AMA1-RON2 inh 26.4% and VACV Venus inh -18.5%.
Screening COc1cccc(C2CC(c3c(F)cccc3Cl)n3nc(N)nc3N2)c1 (stereo not given) returned Pf growth 48h inconclusive, Pf growth 96h 8.5%, AMA1-RON2 inh 8.9% and VACV Venus inh 17.0%.
Cc1csc(NC(=O)NCC2CCCC(CNC(=O)Nc3nc(C)cs3)C2)n1 (stereo not given) was read as Pf growth 48h 11.7µM*, Vaccinia mCherry -7.6%, Pf growth 96h inconclusive, AMA1-RON2 inh -16.3% and VACV Venus inh -7.1%.
COc1cccc(N/C(SCc2ccccc2Cl)=C(/C#N)C(=O)NCc2cccs2)c1 was read as Pf growth 48h 10.4µM*, Vaccinia mCherry inconclusive, Pf growth 96h inconclusive, AMA1-RON2 inh inconclusive and VACV Venus inh -16.0%.
`COc1ccccc1N1CCN(C(=O)C2CCN(S(=O)(=O)c3cn(C)cn3)CC2)CC1` gave Vaccinia mCherry inactive and VACV Venus inh -12.6%.
`Cc1ccc(Nc2c(-c3ccc(C)o3)nc3cccc(C)n23)cc1` gave Vaccinia mCherry -16.4% and VACV Venus inh -14.7%.
